According to the supplement of paper PMC10849652:
Targets with a hit are over-represented here; the source holds about 8,800 in all. About 0.5% of all pairs of compound and target were hits.

The targets below were run with C1CN(CCC1(CC2=CC=C(C=C2)Cl)N)C3=NC=NC4=C3C=CN4 (assay: log2 fold change, soluble protein after heating vs DMSO (PISA); higher = thermal stabilisation; K562 lysate, 10 uM; active = over 0.2 and 3.5 SD of the protein, either way, in both replicates (recomputed)).
Procedure, shortened: (§1)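 K562 pellets were dounce-homogenised in PBS pH 7.4 with 1 mM MgCl2, and the crude extract at 1 mg/mL protein was treated with 10 μM compound for 30 min. Aliquots were heated for 3 min across 48°C-58°C, pooled, and brought to 0.5% NP-40 at 4°C; soluble protein was the supernatant after 21,000xg for 90 min. Soluble protein was quantified by TMTpro 16plex LC-MS/MS with channel sums equalised, and reported as log2 fold change in thermal stability against DMSO controls, with values from duplicates.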

UniProt Q9BXT8, sequence (Q9BXT8 whole entry, looked up): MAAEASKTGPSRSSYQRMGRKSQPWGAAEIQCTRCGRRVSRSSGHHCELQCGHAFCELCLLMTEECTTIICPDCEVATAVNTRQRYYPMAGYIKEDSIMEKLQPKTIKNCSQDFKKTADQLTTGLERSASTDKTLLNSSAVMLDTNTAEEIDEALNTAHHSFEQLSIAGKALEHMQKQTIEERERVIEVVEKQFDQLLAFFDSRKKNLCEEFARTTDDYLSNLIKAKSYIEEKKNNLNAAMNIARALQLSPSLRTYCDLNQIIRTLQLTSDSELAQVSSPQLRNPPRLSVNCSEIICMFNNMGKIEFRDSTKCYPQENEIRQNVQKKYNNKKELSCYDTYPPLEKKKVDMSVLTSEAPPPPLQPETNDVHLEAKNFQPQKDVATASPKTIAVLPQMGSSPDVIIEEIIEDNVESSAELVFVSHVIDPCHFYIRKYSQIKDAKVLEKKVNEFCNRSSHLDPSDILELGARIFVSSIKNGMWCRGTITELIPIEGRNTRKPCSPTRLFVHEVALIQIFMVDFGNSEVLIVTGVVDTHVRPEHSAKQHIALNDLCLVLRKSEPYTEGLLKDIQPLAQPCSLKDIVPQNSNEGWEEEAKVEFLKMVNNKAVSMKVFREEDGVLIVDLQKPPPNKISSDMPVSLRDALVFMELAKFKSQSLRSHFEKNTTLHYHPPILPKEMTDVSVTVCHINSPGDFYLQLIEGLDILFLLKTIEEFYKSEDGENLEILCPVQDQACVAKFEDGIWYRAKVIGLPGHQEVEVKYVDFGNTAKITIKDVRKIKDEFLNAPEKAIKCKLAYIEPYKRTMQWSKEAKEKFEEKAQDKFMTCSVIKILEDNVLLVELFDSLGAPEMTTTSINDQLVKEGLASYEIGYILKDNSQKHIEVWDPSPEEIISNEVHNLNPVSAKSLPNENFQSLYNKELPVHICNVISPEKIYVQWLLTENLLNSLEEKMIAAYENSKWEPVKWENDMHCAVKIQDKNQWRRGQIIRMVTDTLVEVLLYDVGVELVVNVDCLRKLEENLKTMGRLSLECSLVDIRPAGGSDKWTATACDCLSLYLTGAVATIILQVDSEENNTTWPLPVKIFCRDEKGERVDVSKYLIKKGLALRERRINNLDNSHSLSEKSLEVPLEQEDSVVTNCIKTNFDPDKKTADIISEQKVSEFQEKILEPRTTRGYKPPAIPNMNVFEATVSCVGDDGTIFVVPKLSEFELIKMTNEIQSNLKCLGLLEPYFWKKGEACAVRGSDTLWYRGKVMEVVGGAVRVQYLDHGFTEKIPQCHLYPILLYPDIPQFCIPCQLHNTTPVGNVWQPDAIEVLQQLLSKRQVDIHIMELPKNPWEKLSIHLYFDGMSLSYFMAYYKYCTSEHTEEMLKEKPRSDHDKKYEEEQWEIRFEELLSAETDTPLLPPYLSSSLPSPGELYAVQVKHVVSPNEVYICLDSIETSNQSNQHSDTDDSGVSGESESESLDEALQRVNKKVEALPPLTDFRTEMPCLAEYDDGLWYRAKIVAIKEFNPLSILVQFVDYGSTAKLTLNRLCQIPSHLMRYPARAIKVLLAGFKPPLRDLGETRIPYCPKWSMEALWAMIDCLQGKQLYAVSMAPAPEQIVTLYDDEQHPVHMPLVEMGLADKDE
UniProt O75582, sequence (O75582 whole entry, looked up): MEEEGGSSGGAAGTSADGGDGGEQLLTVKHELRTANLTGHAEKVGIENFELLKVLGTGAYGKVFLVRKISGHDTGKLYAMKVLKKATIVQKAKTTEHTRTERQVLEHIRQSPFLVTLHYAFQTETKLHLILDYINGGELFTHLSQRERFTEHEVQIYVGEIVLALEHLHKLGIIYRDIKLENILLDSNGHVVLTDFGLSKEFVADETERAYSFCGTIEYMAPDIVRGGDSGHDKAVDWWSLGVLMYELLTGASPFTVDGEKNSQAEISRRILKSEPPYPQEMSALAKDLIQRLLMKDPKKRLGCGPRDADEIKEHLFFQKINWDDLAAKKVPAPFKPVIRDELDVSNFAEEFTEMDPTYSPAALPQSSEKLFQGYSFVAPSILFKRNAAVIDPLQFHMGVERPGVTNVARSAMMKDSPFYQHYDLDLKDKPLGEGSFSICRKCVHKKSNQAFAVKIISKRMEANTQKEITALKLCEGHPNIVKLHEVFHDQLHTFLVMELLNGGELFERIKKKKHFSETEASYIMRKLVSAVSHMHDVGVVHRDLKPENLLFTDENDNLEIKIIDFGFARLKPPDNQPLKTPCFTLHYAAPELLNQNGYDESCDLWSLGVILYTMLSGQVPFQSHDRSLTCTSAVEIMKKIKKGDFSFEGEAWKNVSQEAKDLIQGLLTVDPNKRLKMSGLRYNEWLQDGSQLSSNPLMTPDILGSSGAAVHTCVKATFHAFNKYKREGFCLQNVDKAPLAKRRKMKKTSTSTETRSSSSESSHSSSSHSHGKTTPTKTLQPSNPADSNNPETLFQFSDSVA
UniProt Q9BWG6, sequence (Q9BWG6 whole entry, looked up): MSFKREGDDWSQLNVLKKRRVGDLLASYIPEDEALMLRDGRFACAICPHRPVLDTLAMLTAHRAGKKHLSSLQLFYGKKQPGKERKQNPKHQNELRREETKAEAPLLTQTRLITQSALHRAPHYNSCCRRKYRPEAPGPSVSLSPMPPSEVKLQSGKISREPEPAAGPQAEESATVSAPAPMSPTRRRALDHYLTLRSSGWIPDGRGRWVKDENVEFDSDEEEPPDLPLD
UniProt Q96E14, sequence (Q96E14 whole entry, looked up): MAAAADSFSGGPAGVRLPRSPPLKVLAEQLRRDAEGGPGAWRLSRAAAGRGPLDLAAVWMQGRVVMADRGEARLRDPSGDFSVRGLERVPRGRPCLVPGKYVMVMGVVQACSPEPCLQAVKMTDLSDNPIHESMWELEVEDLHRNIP
UniProt P51812, sequence (P51812 whole entry, looked up): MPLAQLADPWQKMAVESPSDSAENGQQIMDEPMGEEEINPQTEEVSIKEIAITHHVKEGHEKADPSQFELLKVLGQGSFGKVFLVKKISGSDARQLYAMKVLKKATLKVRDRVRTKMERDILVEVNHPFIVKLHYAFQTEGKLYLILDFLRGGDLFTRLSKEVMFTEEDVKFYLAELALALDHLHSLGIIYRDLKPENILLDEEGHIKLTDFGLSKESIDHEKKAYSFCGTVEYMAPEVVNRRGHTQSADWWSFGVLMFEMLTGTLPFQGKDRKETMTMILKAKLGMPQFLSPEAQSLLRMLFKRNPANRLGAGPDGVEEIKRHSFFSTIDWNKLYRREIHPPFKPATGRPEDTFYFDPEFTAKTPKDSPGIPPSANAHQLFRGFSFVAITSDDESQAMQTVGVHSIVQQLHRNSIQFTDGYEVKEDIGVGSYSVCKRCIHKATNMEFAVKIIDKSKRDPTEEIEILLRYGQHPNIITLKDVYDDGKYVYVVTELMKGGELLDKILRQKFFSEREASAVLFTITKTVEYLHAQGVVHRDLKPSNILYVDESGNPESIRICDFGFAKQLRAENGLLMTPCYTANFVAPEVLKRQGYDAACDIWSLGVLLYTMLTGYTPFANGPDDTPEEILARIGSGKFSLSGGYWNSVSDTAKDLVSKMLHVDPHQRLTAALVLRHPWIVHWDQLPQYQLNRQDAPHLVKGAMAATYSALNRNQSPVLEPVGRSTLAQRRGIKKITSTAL
UniProt O75943, sequence (O75943 whole entry, looked up): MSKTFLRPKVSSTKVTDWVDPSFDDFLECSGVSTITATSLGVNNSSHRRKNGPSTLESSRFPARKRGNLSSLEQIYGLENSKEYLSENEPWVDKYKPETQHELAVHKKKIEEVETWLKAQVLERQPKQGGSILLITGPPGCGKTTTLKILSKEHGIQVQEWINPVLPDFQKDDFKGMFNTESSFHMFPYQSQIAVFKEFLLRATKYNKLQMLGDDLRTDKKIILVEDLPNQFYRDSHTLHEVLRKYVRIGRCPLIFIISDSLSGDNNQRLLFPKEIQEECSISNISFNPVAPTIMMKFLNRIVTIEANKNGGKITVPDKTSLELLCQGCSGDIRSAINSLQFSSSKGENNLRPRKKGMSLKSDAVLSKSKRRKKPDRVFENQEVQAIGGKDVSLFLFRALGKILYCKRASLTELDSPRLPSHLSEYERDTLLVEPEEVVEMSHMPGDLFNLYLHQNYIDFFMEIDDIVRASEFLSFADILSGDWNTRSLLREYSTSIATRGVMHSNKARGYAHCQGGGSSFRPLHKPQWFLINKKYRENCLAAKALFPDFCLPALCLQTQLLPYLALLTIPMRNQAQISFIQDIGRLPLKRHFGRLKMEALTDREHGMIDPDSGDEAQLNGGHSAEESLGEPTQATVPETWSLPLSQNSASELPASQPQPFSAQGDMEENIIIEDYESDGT
UniProt Q7L0Q8, sequence (Q7L0Q8 whole entry, looked up): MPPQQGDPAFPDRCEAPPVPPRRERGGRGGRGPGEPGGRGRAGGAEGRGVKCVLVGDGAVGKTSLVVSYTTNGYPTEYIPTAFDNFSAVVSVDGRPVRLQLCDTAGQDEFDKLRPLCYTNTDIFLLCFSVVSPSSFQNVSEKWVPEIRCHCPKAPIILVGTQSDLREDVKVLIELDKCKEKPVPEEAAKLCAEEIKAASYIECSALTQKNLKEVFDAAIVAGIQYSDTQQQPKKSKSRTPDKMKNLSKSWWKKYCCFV
UniProt Q8TC12, sequence (Q8TC12 whole entry, looked up): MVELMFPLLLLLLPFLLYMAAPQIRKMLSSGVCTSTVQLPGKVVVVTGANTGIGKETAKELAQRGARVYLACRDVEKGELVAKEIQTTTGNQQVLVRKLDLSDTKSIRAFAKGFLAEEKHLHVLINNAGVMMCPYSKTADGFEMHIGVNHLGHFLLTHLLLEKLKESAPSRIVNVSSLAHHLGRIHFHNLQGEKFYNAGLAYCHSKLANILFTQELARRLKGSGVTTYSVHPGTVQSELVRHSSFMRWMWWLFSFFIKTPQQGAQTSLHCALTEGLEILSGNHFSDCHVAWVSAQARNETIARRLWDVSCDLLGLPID
UniProt O75446, sequence (O75446 whole entry, looked up): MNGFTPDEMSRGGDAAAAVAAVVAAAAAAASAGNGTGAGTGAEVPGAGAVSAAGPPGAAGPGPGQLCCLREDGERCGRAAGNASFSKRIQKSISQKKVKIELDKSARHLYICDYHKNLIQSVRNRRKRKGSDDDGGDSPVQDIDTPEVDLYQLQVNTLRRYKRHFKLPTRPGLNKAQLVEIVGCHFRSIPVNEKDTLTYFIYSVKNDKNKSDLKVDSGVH

log2 fold change, inactive:
RAD54L2 (UniProt Q9Y4B4) 0.055
RMI2 (UniProt Q96E14) 0.117
SATB2 (UniProt Q9UPW6) 0.009
SAP30 (UniProt O75446) 0.067
RALGAPB isoform 3 (UniProt Q86X10) 0
SCNM1 (UniProt Q9BWG6) -0.158
SERAC1 (UniProt Q96JX3) 0.056
RPS6KA3 (UniProt P51812) -0.043
RHOU (UniProt Q7L0Q8) 0.03
RAB5IF isoform 5 (UniProt Q9BUV8) 0.034
RXRB isoform 3 (UniProt P28702) -0.015
RDH11 (UniProt Q8TC12) 0.063
SEMA4G isoform 2 (UniProt Q9NTN9) -0.112
RAD17 (UniProt O75943) 0.019
RHBDD1 (UniProt Q8TEB9) 0.159
RAP1B (UniProt F5GZG1) 0.04
QSER1, A0A3B3IRW6 -0.046
S100A6 (UniProt P06703) 0.151
RPS6KA5 (UniProt O75582) -0.11
RUFY2 isoform 1 (UniProt Q8WXA3) 0.041
RYR1 (UniProt P21817) -0.057
RNF17 (UniProt Q9BXT8) 0.033
RNF2 (UniProt Q99496) -0.037

The targets below were run with C1COCCN1CCN2C3=CC=CC=C3N=C2NC(=O)C4=CC(=CC=C4)[N+](=O)[O-] [IRAK-1-4 Inhibitor I] in the same assay as above.
Procedure, shortened: as §1

log2 fold change, inactive:
RMI2 (UniProt Q96E14) 0.054
SATB2 (UniProt Q9UPW6) 0.027
SCNM1 (UniProt Q9BWG6) -0.021
SEC16A isoform 3 (UniProt O15027) 0.123
RPS6KA3 (UniProt P51812) -0.019
RHOU (UniProt Q7L0Q8) -0.089
SEC16A isoform 2 (UniProt O15027) -0.053
RAD54L (UniProt Q92698) 0.02
RDH11 (UniProt Q8TC12) 0.012
RXRA (UniProt P19793) 0.113
RAD17 (UniProt O75943) 0.021
QSER1, A0A3B3IRW6 -0.014
S100A6 (UniProt P06703) -0.209
RPS6KA5 (UniProt O75582) 0.014
RUFY2 isoform 1 (UniProt Q8WXA3) 0.05
RYR1 (UniProt P21817) -0.003
RNF17 (UniProt Q9BXT8) 0.055
RNF2 (UniProt Q99496) -0.039
RNPC3 (UniProt Q96LT9) 0.076
ROBO2 isoform 3 (UniProt Q9HCK4) -0.062
